The supplement of paper PMC10105736
A number with no mark means an inactive call.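 The calls were made as follows: active = MAPPIT score above the 99th percentile of random reference set scores in the same batch; inactive = at or below it.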

Tests used:
Assay in all cases: MAPPIT interaction score (arbitrary units); higher = stronger binary interaction signal, active = hit call of the paper
bru3 = settings: MAPPIT configuration: N-N; pair source set: DPIM
cactin = settings: MAPPIT configuration: N-N; pair source set: RRS
cathD = settings: MAPPIT configuration: N-N; pair source set: DPIM
cic = settings: pair source set: Lit-BM-16
rl = settings: MAPPIT configuration: N-N; pair source set: Curagen_high_conf
corto = settings: pair source set: Lit-BM-16
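Also: HEK293T cells with Epo stimulation, STAT-responsive firefly luciferase reporter, fold induction versus unstimulated cells divided by the larger fold induction of two negative controls lacking either bait or prey.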

B1: abs (protein)
chain: MAHVKRYRRSSKSSEEGDLDNEDYVPYVPVKERKKQHMIKLGRIVQLVSETAQPKSSSENENEDDSQGAHDVETWGRKYNISLLDQHTELKKIAEAKKLSAVEKQLREEEKIMESIAQQKALMGVAELAKGIQYEQPIKTAWKPPRYIREMSEEEREAVRHELRILVEGETPSPPIRSFREMKFPKGILNGLAAKGIKNPTPIQVQGLPTVLAGRDLIGIAFTGSGKTLVFVLPVIMFALEQEYSLPFERNEGPYGLIICPSRELAKQTHEIIQHYSKHLQACGMPEIRSCLAMGGLPVSEALDVISRGVHIVVATPGRLMDMLDKKILTLDMCRYLCMDEADRMIDMGFEEDVRTIFSFFKGQRQTLLFSATMPKKIQNFARSALVKPVTINVGRAGAASMNVTQQVEYVKQEAKVVYLLDCLQKTAPPVLIFAEKKQDVDCIHEYLLLKGVEAVAIHGGKDQEERSRAVDAYRVGKKDVLVATDVASKGLDFPNVQHVINYDMPDDIENYVHRIGRTGRSNTKGLATTLINKTTEQSVLLDLKHLLIEGKQEVPDFLDELAPETEHQHLDLGDSHGCTYCGGLGHRITECPKLEAVQNKQASNIGRRDYLSNTAADY
- MAPPIT interaction score (bru3): -0.236

B2: Gs1 (protein)
chain: MALRVAGLFLKKELVAPATQQLRLLRTGNTTRSQFLANSPNTALDKSILQRYRNLETPANRVQATYLWIDGTGENIRLKDRVLDKVPSSVEDLPDWQYDGSSTYQAHGENSDTTLKPRAIYRDPFKPGKNDVIVLCDTYSADGKPTASNKRAAFQAAIDLISDQEPWFGIEQEYTLLDVDGRPFGWPENGFPAPQGPYYCGVGADRVYARDLVEAHVVACLYAGIDFAGTNAEVMPAQWEFQIGPAGIKACDDLWVSRYILQRIAEEYGVVVTFDPKPMEGQWNGAGAHTNFSTKEMRADGGIKAIEEAIEKLSKRHERHIKAYDPKEGKDNERRLVGRLETSSIDKFSWGVANRAVSVRVPRGVATAGKGYLEDRRPSSNCDPYAVCNAIVRTCLLNE
- MAPPIT interaction score (cactin): -0.185

B3: Wdr24 (protein)
chain: MPDSVEDTSTISLRICLEGHANALALNKDNNQIALAGRSLLKVYSINSNGFTESCNMRGKNQNLSYSANDVAWSTLDSNLLATAATNGVVSVWDLSKFGRQKQLLVYNEHERTAHTVTFHSSEPNILISGSQDGTIKCFDIRSDKSINTYFCNSESVRDVKFSPHTQNIFSAVSENGTVQLWDMRKWDKCMVQFTAHYGPVYTCDWHPTRNWLATGSRDKQIKVWNMDGRPGLEHTIHTIAVVGRVKWRPERTYHIASCALVVDYSVHVWDIRRPYIPFASFNEHTNVTTGIAWQGSDSHCLLSISKDSTIYKHAFKDATRPALKANAQGASLGRFGDISFANKIKEYEPKTSGASNTKSSSFIRRKTNVAGSIQFHLDHSKMYKFMVNDTFSGYPLSESVSRPTQEHESFIGCARELVISGKKLSELCEHNAEVSKKYGKHNATTLWNFIKLFYGSNHFEPPFEHRSSFSNQKNPMNSRRATQVASDWPQQRTELGQDLNGNTPETAHEIDVANVDDDTLGSSGVEHPPTSSVILSETQIISEITFDNFELLRNGFIYVGPTECPKALAFPALHHDVQAARPQLDLKASDHEKSPPPHVPTVLKVSHVPPIPMWEPHKFVSDALMLMNDVGDVQTALTVLIALGEARKLLPIDDALVEHWFYTYVDQLHRYELWNEACEVINRSWLRSVQQLNQHSTAMHTNCGECGRPMGGKVGWYCDKCKSMQSAKCCVCGLIVRGVYAWCQGCSHGGHIEHLQKYFAKHSKCPKCGHLCAYS
- MAPPIT interaction score (cathD): -0.0301

B4: rl (protein)
chain: MEEFNSSGSVVNGTGSTEVPQSNAEVIRGQIFEVGPRYIKLAYIGEGAYGMVVSADDTLTNQRVAIKKISPFEHQTYCQRTLREITILTRFKHENIIDIRDILRVDSIDQMRDVYIVQCLMETDLYKLLKTQRLSNDHICYFLYQILRGLKYIHSANVLHRDLKPSNLLLNKTCDLKICDFGLARIADPEHDHTGFLTEYVATRWYRAPEIMLNSKGYTKSIDIWSVGCILAEMLSNRPIFPGKHYLDQLNHILGVLGSPSRDDLECIINEKARNYLESLPFKPNVPWAKLFPNADALALDLLGKMLTFNPHKRIPVEEALAHPYLEQYYDPGDEPVAEVPFRINMENDDISRDALKSLIFEETLKFKERQPDNAP
- MAPPIT interaction score (cic; MAPPIT configuration: N-C): 0.149
- MAPPIT interaction score (cic; MAPPIT configuration: N-N): 0.776
- MAPPIT interaction score (rl): 0.844

B5: corto (protein)
chain: MTMAACYANYDMSSLSHGMSALSALQQQQQQQQQQHSQTQQQHHHQQQQQHMYHAAVAAHQQQLLQQQQQQQHHRHHHQPANTSSSSNSRHSHAAATQTQVAAAVANSRQQQQQQQQQQQQQQQQQTASSNSNAAPAPSPQKDYSIPLHVDCSVEYELPNQPKPPAGQRVEPLLMIHPCYFRKMESQRRSPFVNNMHATARAVSSSSLSSGAALGGGGSGAAVATAPSSSAARRGARAATSAQQQQQQQQRYQQQQQQLRQQHQQMSQMSQQAHYPQQQSSLVRQHQQQQQQQQQQQRASSNQSQRQSQSQSQSQSHAANSAAAAAAQASIAAAAAGQWDQLAALAARTALTPHHMLHPHSHYAAKGSGGGAGGGKRDAMISGSYGQTAVASGKLQQSQVQQQQPQQQQQHCLPPPPWDATSMLMDRSPMATVPSNYQAGPDTNPMRLYSATPTAGAASGGSASVGGGGAVSGAGATGAVNTATDKLSGKYRQYLRSQRMHPYAAAASLNLAAAAAAAGQTSFVPFSSAATAVAATPTFQHLPQISCYNV
- MAPPIT interaction score (corto; MAPPIT configuration: N-C): 0.538
- MAPPIT interaction score (corto; MAPPIT configuration: N-N): 0.215
